Experimental data reported in PubChem BioAssay AID1626 (SRMLSC, 2009).
In all, about 220,000 compounds went through this assay and about 2,000 (0.91%) were called active. Roughly 2% stayed inconclusive and do not appear here. Only a sample is shown. Results with a measured potency or affinity are listed apart. Unmarked numbers belong to inactive results. Rule as the data show it: inconclusive = inhibition above about 80% without an active follow-up result; inactive = below that; test concentration not stated here.

Test: M. tuberculosis H37Rv growth inhibitors, H37Rv strain (AID 1626);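 also: bacteria incubated seven days before Alamar blue readout; 0% = bacteria only wells and 100% = bacteria with antibiotic wells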
Details: active compounds read high, concentration not given here

Compound | inhibition
Cc1cccc(NC(=O)/C=C/c2cccs2)n1 | -10.1%
O=C(/C=C/c1cccs1)Nc1nc(-c2ccccc2)cs1 | -0.14%
O=C(/C=C/c1cccs1)Nc1nccs1 | -4.27%
Cc1ccc(-c2csc(NC(=O)/C=C/c3cccs3)n2)cc1C | 51.8%
Cn1nc(C(=O)Nc2sccc2C(N)=O)ccc1=O | -1.96%
COc1ccc2oc(=O)c(C(=O)N3CCN(c4ccccc4C)CC3)cc2c1 | -3.36%
O=C(N/N=C/c1sc(N2CCOCC2)nc1-c1ccccc1)c1ccccc1F | -7.96%
N#C/C(=C\c1sc(N2CCOCC2)nc1-c1ccccc1)C(=O)Nc1cccc2ccccc12 | 49.2%
COC(=O)c1ccc(-n2nnnc2SCc2nn[nH]n2)cc1 | -5.62%
Cn1c(N)c(C(=O)CSc2ncn[nH]2)c(=O)n(C)c1=O | -13.1%
COc1ccc(Nc2c3c(nc4c(-c5ccccc5)c(C)nn24)CCC3)cc1 | 13.4%
Cc1nn2c(NCCCN(C)C)c3c(nc2c1-c1ccccc1)CCCC3 | 10.8%
Cc1nn2c(NCCN(C)C)c3c(nc2c1-c1ccccc1)CCC3 | -3.03%
Cc1nn2c(Nc3ccccc3)c3c(nc2c1-c1ccccc1)CCC3 | 7.77%
COc1ccc(C(C)=O)cc1CSc1nnc(-c2ccncc2)n1C | -2.28%
Cn1c(-c2csc(-c3cccc(C(F)(F)F)c3)n2)n[nH]c1=S | 3.67%
Cc1ccc(C(=O)NCCSC2CCCCC2)cc1S(=O)(=O)Nc1ccccc1 | -1.4%
O=C(NCc1cccnc1)C(C(=O)c1ccc(F)cc1)n1ccccc1=O (centres undefined) | -8.48%
CCC(=O)NCCc1nc2ccccc2n1CC(=O)c1ccccc1 | -2.01%
C=CCn1c(=O)c2ccccc2n2c(SCC(=O)c3ccccc3)nnc12 | 6.67%
CCN(CC)CCOc1ccc(/C(=C(/Cl)c2ccccc2)c2ccccc2)cc1 | 41%
CN(C)CCOc1ccc(/C(=C(/CCCl)c2ccccc2)c2ccccc2)cc1 | 59.6%
CCCC(=O)Nc1ccc(C(=O)n2nnc3ccccc32)cc1 | -6.7%
COc1ccccc1N1CCN(c2cc(=O)n(Cc3ccc(F)cc3)c(=O)[nH]2)CC1 | 12.4%
O=S(=O)(c1cccs1)N1CCN(c2ccc(O)cc2)CC1 | -12.2%

Compound | inhibition
Cc1ccc(CN(Cc2ccco2)C(=S)NCC(=O)NC2CC2)cc1 | 5.98%
O=C(Nc1ccccc1)c1ccc2ccccc2n1 | 8.34%
Cc1sc(NC(=O)c2cc3ccccc3oc2=O)c(C(=O)OC(C)C)c1-c1ccccc1 | -5.1%
Cc1nc2ccc(NC(=O)c3ccc4ccccc4n3)cc2s1 | -4.06%
CCc1nnc(NS(=O)(=O)c2ccc(NC(=O)c3cc4ccccc4oc3=O)cc2)s1 | 61.4%
CCOc1ccccc1C(=O)Nc1nnc(CC)s1 | -4.9%
CCc1nnc(NC(=O)c2ccc(OC)cc2)s1 | 2.91%
CCc1nnc(NC(=O)c2cc(C)nc3ccccc23)s1 | -1.08%
CCOC(=O)c1c(-c2ccccc2)csc1NC(=S)NC | 18.6%
CN(C)CCCN(Cc1ccccc1)C(=S)Nc1ccc(OC(F)F)cc1 | 4.19%
Cc1cc(C)n(-c2nc3ccccc3nc2Nc2ccc3c(c2)OCO3)n1 | 13.5%
Cc1cccc(NC(=S)NCc2cccs2)c1C | 9.19%
Cc1ccnc(NS(=O)(=O)c2ccc(Cl)nc2)c1 | -4.15%
CCNC(=S)/N=C(/Nc1ccc(OC)cc1)Nc1nc(C)cc(C)n1 | -8.72%
CCc1nnc(NC(=O)c2c(OC)cccc2OC)s1 | -2.43%
CCc1nnc(NC(=O)c2ccncc2)s1 | -7.55%
CCC(CC)c1nnc(NC(=O)c2cc(-c3ccccc3)nc3ccccc23)s1 | 65.7%
CCSc1nnc(NC(=O)c2ccccc2)s1 | 0.13%
CCSc1nnc(NC(=O)c2cccc3ccccc23)s1 | 3.82%
CCC(CC)c1nnc(NC(=O)c2ccco2)s1 | -8.07%
O=C(CSC1=NCCN1)NC12CC3CC(CC(C3)C1)C2 | -6.99%
CCN(CC)S(=O)(=O)c1cc([N+](=O)[O-])ccc1N=Nc1c(O)[nH]c2ccccc12 | 0.25%
COc1cccc(/C=N/NC(=S)Nc2cccnc2)c1 | 3.92%
Cc1nnc(SCC(=O)N2CCC(Cc3ccccc3)CC2)n(N)c1=O | 7%
COc1ccc(C2Nc3ccccc3C(=O)N2NC(=O)c2ccccc2)cc1OC (centres undefined) | 2.58%

Compound | inhibition
COc1cccc(NC(=O)CN(C)CC(=O)Nc2ccc(Cl)cc2[N+](=O)[O-])c1 | 7.39%
Cc1cc(NCCN2CCOCC2)n2nc(C)c(-c3ccc(Cl)cc3)c2n1 | 17.9%
Cc1cccc(-c2cc3nc(C)cc(NCCCn4ccnc4)n3n2)c1 | 5.02%
Cc1cc(NCCCn2ccnc2)n2nc(C)c(-c3ccccc3)c2n1 | -2.71%
COCCNc1cc(C)nc2cc(-c3ccc(C)cc3)nn12 | -4.32%
Cc1cccc(-c2cc3nc(C)cc(NCCCN(C)C)n3n2)c1 | -0.01%
Cc1cc(NCCCn2ccnc2)n2nc(-c3ccc(F)cc3)cc2n1 | -4.87%
CCC(=O)Nc1ccccc1C(=O)OCc1ccc(C(=O)c2ccccc2)cc1 | 27.4%
Nn1c(SCC(=O)N2CCOCC2)nnc1C1CC1 | -3.01%
CCOC(=O)c1cc(N)cc([N+](=O)[O-])c1 | 5.48%
Cc1cccc(C)c1NC(=S)N1CCCN(C)CC1 | -1.16%
CCC(CC)C(=O)N1CCCC(c2nc(-c3cccs3)no2)C1 (centres undefined) | 10%
CC1(OC(=O)CCc2ccccc2)C(=O)C=C2C=C3CCCN3C=C2C1=O (centres undefined) | 6.27%
C/C(Cl)=C/Cn1c(SCC(C)C)nc2c1c(=O)[nH]c(=O)n2C | 3.03%
COc1cccc(NC(=O)N2CCOCC2)c1 | -7.85%
O=C(Oc1ccc(-c2cnc3ccccc3n2)cc1)c1cc([N+](=O)[O-])ccc1Cl | 71.7%
O=C(Oc1ccc(-c2cnc3ccccc3n2)cc1)c1ccco1 | 7.39%
O=C(Nc1cccc(-c2cnc3ccccc3n2)c1)c1ccco1 | -2.67%
O=C(Oc1ccc(-c2cnc3ccccc3n2)cc1)c1cccc([N+](=O)[O-])c1 | 24%
COc1ccc(OC)c(-c2cc(C(=O)Nc3c(C)nn(Cc4ccccc4C)c3C)no2)c1 | 72.8%
Cc1ccccc1NC(=O)CN1C(=S)NC(C)(C)CC1C (centres undefined) | 2.34%
CSc1nnnn1-c1ccc(Cl)cc1 | -2.8%
Cc1sc2ncnc(Sc3nnnn3-c3ccc(Cl)cc3)c2c1C | -0.98%
Cc1ccc(-n2cccc2C(=O)NS(=O)(=O)c2ccc(C)cc2)cc1 | -6.02%
CCc1ccc(OCC(=O)O/N=C(\N)c2ccccn2)cc1 | 8.77%

Compound | inhibition
O=C(CSc1nc(-c2ccccc2)c(-c2ccccc2)[nH]1)NCC1CCCO1 (centres undefined) | -3.58%
N#CC1=C(S)N(c2ccccc2)C(c2ccc(-c3cccc(Cl)c3)o2)NC1=O (centres undefined) | 4.44%
N#CC1=C(S)N(c2ccccc2)C(c2ccc(-c3cc(Cl)ccc3Cl)o2)NC1=O (centres undefined) | 9.36%
C/C=C/c1ccc(OCCCCNCc2ccco2)c(OC)c1 | -4.41%
CCCN(CCC)C(=O)CC(c1ccccc1)c1ccc(C)cc1O (centres undefined) | 2.31%
CCN(CC(=O)NCCC1=CCCCC1)S(=O)(=O)c1ccccc1 | -1.16%
COc1cccc(N2CCN(C(=O)c3ccc4nc(N5CCCCC5)sc4c3)CC2)c1 | 5.19%
CCOC(=O)N1CCN(C(=O)c2ccc3nc(N4CCCCC4)sc3c2)CC1 | -6.19%
CSCCNC(=O)c1cccc(Cl)c1 | 3.62%
Cn1c(=O)c2c(nc(CN3CCOCC3)n2CC(=O)c2ccccc2)n(C)c1=O | -10.9%
CN1CCN(c2ncnc3c2c(-c2ccccc2)cn3-c2ccc(F)cc2)CC1 | 5.53%
Cc1scc(C(=O)N/N=C/c2ccc(OCC(C)C)cc2)c1C | 6.9%
COc1ccc(/C=C/c2ccncc2)cc1 | -1.37%
Cc1ccc(-c2cc(-c3ccc(C)cc3)[n+](C)o2)cc1 | -0.95%
COc1cccc(NC(=O)Cn2c(CCC(=O)O)ccc2-c2cccs2)c1 | -0.82%
Cc1ccccc1NC(=O)c1ccc(CSc2ncccn2)cc1 | 5.28%
CS(=O)(=O)c1ccc(C(=O)NCc2ccc(F)cc2)cc1 | -6.92%
CCn1cc(CNC(=O)c2ccc(C)s2)cn1 | -1.4%
CCn1cc(CNC(=O)c2cccc([N+](=O)[O-])c2)cn1 | -9.32%
O=C(NCc1ccc(F)cc1)c1ccc(N2CCc3ccccc32)c([N+](=O)[O-])c1 | 13.9%
CCOc1ccc(NC(=O)N2CCN(S(C)(=O)=O)CC2)cc1 | -3.68%
COc1ccc(-n2cnc3c(sc4nccc(N(C)C)c43)c2=O)cc1 | 10.5%
COc1ccc(C=C2C(=O)OC(C)(C)OC2=O)cc1OC | -16.1%
CN(C)c1ccc(C=C2C(=O)OC(C)(C)OC2=O)cc1 | -0.63%
